Here are results for 38 molecules from PubChem BioAssay (EPA / NIEHS).

SMILES strings stand for the structures. Several values for one entry are separate records, joined by “and”; a condition that tells them apart may be missing. Equal entries are not always repeated. More than one record can exist for a structure, and the calls need not agree. Activity calls are given as the source filed them. Rule for the calls: active = hit-call score of the fitted dose curve at least 0.9, where 1 is the maximum; inactive = score below 0.9.

In general, AC50 refers to the concentration at which the activity in the assay is half-maximal.

This assay is described as follows: BSK_3C_TissueFactor: BioMAP Diversity Plus: 3C Assay for Tissue Factor Biomarker Activity (AID 2282997). The following applies: BioMAP 3C HUVEC, tissue factor biomarker readout; actives raise or lower the signal. Here is the method:
BSK_3C is a cell-based, multiplexed-readout assay that uses umbilical vein endothelium, a human vascular primary cell, with measurements taken at 24 hours after chemical dosing in a 96-well plate.BSK_3C_TissueFactor is an assay component measured in the BSK_3C assay. It measures Tissue Factor antibody related to regulation of gene expression using ELISA technology.Data from the assay component BSK_3C_TissueFactor was analyzed into 1 assay endpoint. This assay endpoint, BSK_3C_TissueFactor, was analyzed with bidirectional fitting relative to DMSO as the negative control and baseline of activity. Using a type of binding reporter, gain or loss-of-signal activity can be used to understand changes in the signaling as they relate to the gene F3. Furthermore, this assay endpoint can be referred to as a primary readout, because this assay has produced multiple assay endpoints where this one serves a signaling function. To generalize the intended target to other relatable targets, this assay endpoint is annotated to the cytokine intended target family, where the subfamily is coagulation factor.
The levels of cell surface (or secreted, indicated by the prefix "s") biomarker endpoints were measured by ELISA. Overt cytotoxicity to cells in confluent adherent cultures (all systems other than the BT system) was assessed by measuring total protein levels using sulforhodamine B (SRB) staining in parallel cultures at the time of biomarker measurements, indicated as SRB endpoints. For proliferation assays for adherent cell types, individual cell types are cultured at sub-confluence and relative cell numbers quantified by SRB staining at time points optimized for each system (48 h: 3C and CASM3C systems; 72 h: BT and HDF3CGF systems; 96 h: SAg system). SRB was performed by staining cells with 0.1% SRB after fixation with 10% TCA and reading wells at 560 nm.Viability and proliferation of PBMC (T cells) was quantified by Alamar Blue reduction for the SAg and BT systems. For PBMC viability (referred to as PBMC Cytotoxicity within the assay endpoint names), cells were plated (75,000/well in a 96-well plate) and then chemical samples added for 1 h before addition of activators, SEB and TSST-1 (20 ng/mL final concentration each). Cells were incubated for 90 h. Then, Alamar Blue (20 uL/well) (Invitrogen, Cat DAL1100) was added for 6 h, and the plates were read with a fluorescence microplate reader at 546/580 nm (excitation/emission). For PBMC proliferation, cells were plated and activated as above but incubated for only 16 h prior to addition of Alamar Blue. Plates were read after 6 h.
Regarding `O=[N+]([O-])C=Cc1ccccc1`, the AC50 is 4.68 µM (active).

With `CCCOC(=O)c1ccccc1C(=O)OCCC`, the result was inactive. For `Oc1ccc(C2(c3ccc(O)cc3)c3ccccc3-c3ccccc32)cc1`, the AC50 was 12.7 µM (active) and 12.5 µM (active). `COCC(=O)N(c1c(C)cccc1C)N1CCOC1=O`: the outcome was inactive.

Consider `CCC(C)c1cc([N+](=O)[O-])cc([N+](=O)[O-])c1OC(=O)C=C(C)C` (centres undefined), for which the AC50 was 9.89 µM (active).

Regarding `O=C1C=CC(=O)C=C1`, the AC50 is 33.2 µM (active) and the result was inactive.

In the case of `O=C(CCl)c1ccccc1`, the AC50 was 5.4 µM (active). With `CC1(C)[C@H](C(=O)O[C@H](C#N)c2cccc(Oc3ccccc3)c2)[C@@H]1C=C(Br)Br`, the outcome was inactive.

Turning to `COC(C)(C)CCC[C@H](C)C/C=C/C(C)=C/C(=O)OC(C)C`, the AC50 was 20 µM (active). In the case of `O=[N+]([O-])O`, the result was inactive. As to `CCCCCCCCCCCC#N`, the result was inactive. The same measure, in the same setting: the value for `CNC(=O)Oc1cc(C)c(SC)c(C)c1` was “inactive”; that for `CCCC[N+](CCCC)(CCCC)CCCC` was “inactive”.

`COc1ccc(CO)cc1`: the result was inactive. Take `CC(C)(C)C(=O)CCl`: the AC50 is 20 µM (active).

In the case of `O=C1C(Cl)=C(Cl)C(=O)C(Cl)=C1Cl`, the AC50 was 7 µM (active). As to `CCc1cc(C)cc(CC)c1-c1c(OC(=O)C(C)(C)C)n2n(c1=O)CCOCC2`, the outcome was inactive. The same measure, in the same setting: the value for `N#CCCCCC#N` was “inactive”.

On to `Nc1ccc(-c2ccc(N)c(N)c2)cc1N`, for which the AC50 is 5.26 µM (active). Same read-out and setting: the value for `O=C(O)CCCc1ccc(N(CCCl)CCCl)cc1` was 20 µM (active) and 12.3 µM (active); that for `CC(C)CCCCCCCOP(=O)(Oc1ccccc1)Oc1ccccc1` was 9.9 µM (active); that for `C=CC(=O)OCC(CC)CCCC` (centres undefined) was 28.9 µM (active). On to `O=S(=O)(c1ccccc1)c1ccccc1`, for which the outcome was inactive. Consider `CC(C)(c1cc(Cl)c(O)c(Cl)c1)c1cc(Cl)c(O)c(Cl)c1`, for which the AC50 is 24.2 µM (active).

On to `Oc1cc(Cl)ccc1Cl`, for which the result was inactive. With `CC(=O)/C=C/c1ccccc1`, the outcome was inactive. Same read-out and setting: the value for `C=CCN(CC=C)C(=O)C(Cl)Cl` was “inactive”; that for `CC(C)(C)C(O)C(Oc1ccc(-c2ccccc2)cc1)n1cncn1` (centres undefined) was “inactive”.

With `[Cd+2].[Cl-].[Cl-]`, the AC50 is 1 µM (active) and 863 nM (active). For `O=[N+]([O-])c1ccc(Cl)cc1`, the result was inactive.

Consider `Cc1ccc(OP(=O)(Oc2ccc(C)cc2)Oc2ccc(C)cc2)cc1` (tested in a mixture with another compound), for which the result was inactive. In the case of `O=c1[nH]c(Cl)c(Cl)cc1Cl`, the result was inactive. With `O=c1c2ccccc2c(=O)c2c1cc(Cl)c1[nH]c3c([nH]c12)c(Cl)cc1c(=O)c2ccccc2c(=O)c13`, the AC50 was 15.8 µM (active). For the molecule `CC(C)COP(=O)(OCC(C)C)OCC(C)C`, the result was inactive. With `c1ccc(Nc2ccc3ccccc3c2)cc1`, the AC50 is 32.9 µM (active).

Regarding `CC(C)CCCCCCCOC(=O)c1ccccc1C(=O)OCCCCCCCC(C)C`, the outcome was inactive. The same measure, in the same setting: the value for `Clc1ccc(-c2ccccc2)cc1` was “inactive”; that for `O=P1(NCCCl)OCCCN1CCCl` (centres undefined) was “inactive”.
